The subject of the experiment is PPARg:RXRa DBDmut IVT, anti-RXR (DBD mutation: RXRa K156A/R161A, NR concentration 270 nM, RXRa partner concentration 90 nM). Nature of the experiment: PBM binding z-score (relative to random genomic background probes); higher = stronger binding; sequences stand for … in GC…GCGATTGACAGCGTAGAATGAAGG
Put shortly:
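Regression normalization was applied to scanned fluorescence from custom Agilent 4×180K protein-binding microarrays. Before scanning, arrays were incubated 1 h with ligand-free nuclear receptor dimers, and binding was detected with antibodies against each partner (one per run). Binding z-scores use the random background probes as reference.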
The sequence CATGCTAGGTCAATGGTCAGCTAAAGCAGCTCGC registered a PBM binding z-score of 3.11.
As for TTACCAAGGTGAAGGTCGTTGACCCCTCTGTAGA, the figure is 1.51; as for TTACCAGGGTGAGCTGAGGTCGTTGATCCAACTC, 0.596; as for CCTACTGGGCCCTCAGGTCATTGATATCAACGTT, -0.0673.
With ACTAGCAGGCTAAGGGTCACTCAAGATTAGTCCG the figure was 0.414; with TCTTTTAGATCAGCAGGTTAAGAAAGCTGGCCAA, 1.92; with AGAATGAGGTTATTAAGTTCAGGGAATTGCGGTC, 2.87.
In the case of CGGCCTAGGTCAGGGCCAGTATAGGAGGAACGTT, the PBM binding z-score worked out at 0.747.
ACTATTAGTTGACTGAGGGCAACCGATACGACGC showed a PBM binding z-score of 0.524.
With CATTACGGGTCACGAGGTTATAGCACGACGAGCG the figure was 5.61; with CTACCAAGGTGAACAAGGTCATTGATTACTATTC, 3.07.
As for TCTGCTAGTTCAGTTGGTCAGCTAACGAGCTGCC, the figure is 0.762.
With GCTAGTTGGTCAGTAAAAGGTCACAAACCGGTCG the figure was 0.812.
With ATCGAGAGGTCGTGAGGTGAGTATACAGAAAGGC, the PBM binding z-score amounted to 0.135.
As for CGTCCAAGGTCAAACGTCAGTGAAGAGATGACGG, the figure is 4.12.
With ATTTCTAGGTAACCAAGTTCAGTGAATGCCGAAC the figure was 5.61; with CGTCAAAGTTCACGGTAACGTAACAGAAAGCAGC, 0.827; with TTACCAAGGTGAAAGGTCGTAGATGCACGCCTTG, 2.23.
With ATATCTAGGTAACCAAGTTCAGTGAATGCCGAAC the figure was 6.87; with ATCTCAAGGTAAAGTTCAGTGAAAGATCGATAGA, 0.17; with CCTACTGGGCCATCAGGGCATTGATATCAACGTT, 3.95.
On to CCTATGAGTTGACCATAAGGGCAACCGAAGCTCG, for which the PBM binding z-score is -0.0484.
With TCTGCTAGGTGAGTTGGTCAGCTAACGAGCTGCC the figure was 1.24; with GGAACGAGGGCAAAGTTGCTAGCATCTGTCGACG, 3.98.
With ATCGCTAGGTAAGACTCAGTTCAGTGAAGAACGC the figure was -0.311.
With ATCTCAAGGTAACAAGTTCAGTGAAAGAGAGGAC the figure was 0.525; with CCTTACGGCTCACTGACAGGTTATAGCATTTGGA, 0.701.
The sequence TCTATTGGTTGAAGGGCAACCGACGAGTCCGTTT showed a PBM binding z-score of 1.93.
With TCTATTAGTTGAAGCGCAACCGACGAGTCCGTTT the figure was 2.22; with CGCCCAAGGTCATAGGAGGTCAGTGAAGACAGAT, 2.88; with ATATCTAGGTTAAGGGTCATTCAGGTTGGTTCGC, 7.59.
As for CAAACTAGGTCACGAAAGGTCAAAGTAGAATGAC, the figure is 8.54; as for ACTATTAGTTGACTTAGGGCAACCGGTACGACGC, 0.0602; as for CAAACTAGGTCAAAGTCAAAGTCGGTTTGTGCCA, 8.48.
With CCTACTGGGCCATTCAGAGGTCATTTATCATATG the figure was 3.98.
Sequence TCATATAGGTAAATGCTAGGTTAAAGTCCGATCT showed a PBM binding z-score of 3.88.
As for TTACCAAGGTGAGGGTCGTTGATCCCTCTGTAGA, the figure is 1.3; as for CCTAGCAGGCCAGGGTCAATCAAGCATTTCGCTT, 0.298.
As for TCTCAAAGTTCAAAGGTAACGTAAGTATCCACAC, the PBM binding z-score was determined as 2.92.
As for ATATGTAGGTTATCGGGTCATTTAGTTTGCGCAT, the figure is 7.62.

The values above are taken from the supplement of paper PMC6555819.
